B1: ENSMUSG00000029028.198|Lrrc47 (ssRNA)
RNA: GGGAGUUCUACAGUCCGACGAUCGCUUCGAUAUCCGCAUGCUAUGUGUACGCAUCUGUACCAGCACACAGCUGCCAUCCCUCGAGCCACAGUGCCUGGUCCUAAGGACCCAGCAGCUGCACAGAGGACUUGGUGGCCCCGUGCCUUGCCAUCUGGCUGAGAAGAGAACCAGACCCUCAGCCUUCCCCCUCGACACCUUCUCGUUGGUGACCUCUGACCUUAAAGGACCAUUUCUACCUUCUGUAAAAGAACACCUGUUUGGGGUUGCGUGCGGCUUUCAUCCUAAGGCCGUGCGAGAGCCGUUCUCUUGCGGUCGCACUAGUGUGGAAUUCUCGGGUGUCAAGG
B2: ENSMUSG00000029636.117|Wasf3 (ssRNA)
RNA: GGGAGUUCUACAGUCCGACGAUCGCUUCGAUAUCCGCAUGCUAGGAGCCCUGUGGGUACUCAUGUGGAAAGUGCCCACUGACUUUGGCAGAUGGAGUUCACUUUCAUGGCUAGCCCUGAUAGCGUUGGGCACCAGUUAGCCAGGCCAUGUUCAAGCUGCCUAGAGUCUGCAGAGCUUGCAUGGCAGAGCGGCCGCAUCUGGUUCCCUCCUACUCCACCCAGUGGAAAAGAGACCUCCACGUUUUAUUUUCUGGGAUCCCUGCUCCUCUGUUCACCAGGGAGUGAGCACAGGUCAGCACCUCACCUCUUGCGGUCGCACUAGUGUGGAAUUCUCGGGUGUCAAGG
B3: ENSMUSG00000042529.497|Kcnj12 (ssRNA)
RNA: GGGAGUUCUACAGUCCGACGAUCGCUUCGAUAUCCGCAUGCUAGGGCCCCUGCAGCUGGACCAUGUACAGGGCUCCCUGGGGCUUGUCCUCAGGGGCAGAGAAGGACAUGGUGGCAGCAGCACUGAGAACAGGAGCAUGGCCUCUCUCAGACCCCAGGGCAGUCAUUCAGUCUUUUCCAUGGACACUCCCCACCGCUCCACAUACUGCCUCCGCCUCAUUCUUGGGCUCUUCCUGCCUUGCUGUCUUUCCUUCCACACAGAAGCACCAAGCAUCAUCCAUUCCCAUAGGCAAGCCCAGGGCACCUCUUGCGGUCGCACUAGUGUGGAAUUCUCGGGUGUCAAGG
B4: ENSMUSG00000058297.521|Spock2 (ssRNA)
RNA: GGGAGUUCUACAGUCCGACGAUCGCUUCGAUAUCCGCAUGCUAGACCACGUGUGAUGGGUGGGCACAGGUCUGCCUUGCUCCAGCCCCCUCCCUUGGUUUCUGUUGGUACCCAUUUGGCUUUUAUCUGCUUUCUGCUUCACCACUAAGUGCGUAGGUGGGGUCUUUUGAUAUCGGCUCCCCAAAGCCCAAGCCCACAGCCCUAGGAGAGAACCAGGGGCCCAUCUUUGACACCUGGGCCAUCACGAGCCCUCCCGCCUGCAGUUGUCCUAGGGAAAGACCUGGGGGUGCAAAAGGAGAUUCAACUCUUGCGGUCGCACUAGUGUGGAAUUCUCGGGUGUCAAGG
B5: ENSMUSG00000029028.14|Lrrc47 (ssRNA)
RNA: GGGAGUUCUACAGUCCGACGAUCGCUUCGAUAUCCGCAUGCUACCACGUGACUGUGGUCCGCUGACAGGCUCCUGUAGGUGUGGGUGUGCUGUAGGUGUCUGUGUGGGUGUGGGUGUGCUGUAGGUGUCUGUGUGGGUGUGGGUGUGCUAUAGGUAUCUGUGGGUGUGCUGUAGGUGUCUGUGUGGGUGUGCUGUAGGUGUCUGUGUAGGUGUGGGUGUGCUGUAGGUGUCUGUGUGGGUGUGCUAGGUGUCUGUAUAGGUGUGGGUGUGCUGUAGAUGUCUGUGUAGGUAUGGGUGUGCUGUCUCUUGCGGUCGCACUAGUGUGGAAUUCUCGGGUGUCAAGG
B6: ENSMUSG00000029028.27|Lrrc47 (ssRNA)
RNA: GGGAGUUCUACAGUCCGACGAUCGCUUCGAUAUCCGCAUGCUAUAGGUGUCUGUGUGGGUGUGGGUGUGCUAUAGGUAUCUGUGGGUGUGCUGUAGGUGUCUGUGUGGGUGUGCUGUAGGUGUCUGUGUAGGUGUGGGUGUGCUGUAGGUGUCUGUGUGGGUGUGCUAGGUGUCUGUAUAGGUGUGGGUGUGCUGUAGAUGUCUGUGUAGGUAUGGGUGUGCUGUAGAUCUUUGUAGGUGUAGGUAUGCUGUAGGUAUCUGGGUGUGGGUAUGCUGUAGAUGUCUGUGUAGGUGUGGAUAUGCCUCUUGCGGUCGCACUAGUGUGGAAUUCUCGGGUGUCAAGG
B7: ENSMUSG00000029028.15|Lrrc47 (ssRNA)
RNA: GGGAGUUCUACAGUCCGACGAUCGCUUCGAUAUCCGCAUGCUAGACUGUGGUCCGCUGACAGGCUCCUGUAGGUGUGGGUGUGCUGUAGGUGUCUGUGUGGGUGUGGGUGUGCUGUAGGUGUCUGUGUGGGUGUGGGUGUGCUAUAGGUAUCUGUGGGUGUGCUGUAGGUGUCUGUGUGGGUGUGCUGUAGGUGUCUGUGUAGGUGUGGGUGUGCUGUAGGUGUCUGUGUGGGUGUGCUAGGUGUCUGUAUAGGUGUGGGUGUGCUGUAGAUGUCUGUGUAGGUAUGGGUGUGCUGUAGAUCUCUCUUGCGGUCGCACUAGUGUGGAAUUCUCGGGUGUCAAGG
B8: ENSMUSG00000029028.23|Lrrc47 (ssRNA)
RNA: GGGAGUUCUACAGUCCGACGAUCGCUUCGAUAUCCGCAUGCUAGUCUGUGUGGGUGUGGGUGUGCUGUAGGUGUCUGUGUGGGUGUGGGUGUGCUAUAGGUAUCUGUGGGUGUGCUGUAGGUGUCUGUGUGGGUGUGCUGUAGGUGUCUGUGUAGGUGUGGGUGUGCUGUAGGUGUCUGUGUGGGUGUGCUAGGUGUCUGUAUAGGUGUGGGUGUGCUGUAGAUGUCUGUGUAGGUAUGGGUGUGCUGUAGAUCUUUGUAGGUGUAGGUAUGCUGUAGGUAUCUGGGUGUGGGUAUGCUGUAGCUCUUGCGGUCGCACUAGUGUGGAAUUCUCGGGUGUCAAGG
B9: ENSMUSG00000029028.22|Lrrc47 (ssRNA)
RNA: GGGAGUUCUACAGUCCGACGAUCGCUUCGAUAUCCGCAUGCUAGUAGGUGUCUGUGUGGGUGUGGGUGUGCUGUAGGUGUCUGUGUGGGUGUGGGUGUGCUAUAGGUAUCUGUGGGUGUGCUGUAGGUGUCUGUGUGGGUGUGCUGUAGGUGUCUGUGUAGGUGUGGGUGUGCUGUAGGUGUCUGUGUGGGUGUGCUAGGUGUCUGUAUAGGUGUGGGUGUGCUGUAGAUGUCUGUGUAGGUAUGGGUGUGCUGUAGAUCUUUGUAGGUGUAGGUAUGCUGUAGGUAUCUGGGUGUGGGUAUGCUCUUGCGGUCGCACUAGUGUGGAAUUCUCGGGUGUCAAGG
B10: ENSMUSG00000029028.16|Lrrc47 (ssRNA)
RNA: GGGAGUUCUACAGUCCGACGAUCGCUUCGAUAUCCGCAUGCUAGGUCCGCUGACAGGCUCCUGUAGGUGUGGGUGUGCUGUAGGUGUCUGUGUGGGUGUGGGUGUGCUGUAGGUGUCUGUGUGGGUGUGGGUGUGCUAUAGGUAUCUGUGGGUGUGCUGUAGGUGUCUGUGUGGGUGUGCUGUAGGUGUCUGUGUAGGUGUGGGUGUGCUGUAGGUGUCUGUGUGGGUGUGCUAGGUGUCUGUAUAGGUGUGGGUGUGCUGUAGAUGUCUGUGUAGGUAUGGGUGUGCUGUAGAUCUUUGUAGCUCUUGCGGUCGCACUAGUGUGGAAUUCUCGGGUGUCAAGG
B11: ENSMUSG00000029028.18|Lrrc47 (ssRNA)
RNA: GGGAGUUCUACAGUCCGACGAUCGCUUCGAUAUCCGCAUGCUAGGCUCCUGUAGGUGUGGGUGUGCUGUAGGUGUCUGUGUGGGUGUGGGUGUGCUGUAGGUGUCUGUGUGGGUGUGGGUGUGCUAUAGGUAUCUGUGGGUGUGCUGUAGGUGUCUGUGUGGGUGUGCUGUAGGUGUCUGUGUAGGUGUGGGUGUGCUGUAGGUGUCUGUGUGGGUGUGCUAGGUGUCUGUAUAGGUGUGGGUGUGCUGUAGAUGUCUGUGUAGGUAUGGGUGUGCUGUAGAUCUUUGUAGGUGUAGGUAUGCCUCUUGCGGUCGCACUAGUGUGGAAUUCUCGGGUGUCAAGG
B12: ENSMUSG00000029028.33|Lrrc47 (ssRNA)
RNA: GGGAGUUCUACAGUCCGACGAUCGCUUCGAUAUCCGCAUGCUACUGUGGGUGUGCUGUAGGUGUCUGUGUGGGUGUGCUGUAGGUGUCUGUGUAGGUGUGGGUGUGCUGUAGGUGUCUGUGUGGGUGUGCUAGGUGUCUGUAUAGGUGUGGGUGUGCUGUAGAUGUCUGUGUAGGUAUGGGUGUGCUGUAGAUCUUUGUAGGUGUAGGUAUGCUGUAGGUAUCUGGGUGUGGGUAUGCUGUAGAUGUCUGUGUAGGUGUGGAUAUGCUGUAGGUAUCUGGGUGUGCUGUAGGUGUCUGUGUGGCUCUUGCGGUCGCACUAGUGUGGAAUUCUCGGGUGUCAAGG
B13: ENSMUSG00000029028.17|Lrrc47 (ssRNA)
RNA: GGGAGUUCUACAGUCCGACGAUCGCUUCGAUAUCCGCAUGCUACUGACAGGCUCCUGUAGGUGUGGGUGUGCUGUAGGUGUCUGUGUGGGUGUGGGUGUGCUGUAGGUGUCUGUGUGGGUGUGGGUGUGCUAUAGGUAUCUGUGGGUGUGCUGUAGGUGUCUGUGUGGGUGUGCUGUAGGUGUCUGUGUAGGUGUGGGUGUGCUGUAGGUGUCUGUGUGGGUGUGCUAGGUGUCUGUAUAGGUGUGGGUGUGCUGUAGAUGUCUGUGUAGGUAUGGGUGUGCUGUAGAUCUUUGUAGGUGUAGCUCUUGCGGUCGCACUAGUGUGGAAUUCUCGGGUGUCAAGG

Whole data set: some 9,900 sequences, median “r (bound/input frequency ratio)” near 0.7, cut for the highest 2% near 6.5. This is one part of a sample in which the highest values are shown more often than they occur.

Sequence of TDP-43 (Q13148 whole entry): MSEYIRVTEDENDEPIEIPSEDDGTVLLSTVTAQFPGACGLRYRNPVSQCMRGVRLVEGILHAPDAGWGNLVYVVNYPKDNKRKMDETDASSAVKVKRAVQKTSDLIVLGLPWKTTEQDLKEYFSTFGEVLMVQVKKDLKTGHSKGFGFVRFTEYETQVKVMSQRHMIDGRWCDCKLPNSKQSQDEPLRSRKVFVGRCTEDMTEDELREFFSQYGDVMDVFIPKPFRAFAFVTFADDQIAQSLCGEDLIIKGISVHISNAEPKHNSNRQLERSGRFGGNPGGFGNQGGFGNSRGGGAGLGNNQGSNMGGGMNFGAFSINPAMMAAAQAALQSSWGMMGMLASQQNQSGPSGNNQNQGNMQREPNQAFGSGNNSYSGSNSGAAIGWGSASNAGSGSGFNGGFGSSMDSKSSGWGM

This assay concerns the target TDP-43 (Homo sapiens, UniProt Q13148 1-414). Description: RNA Bind-n-Seq with designed 260-mer pool; 25 mM Tris-HCl, 150 mM KCl, 3 mM MgCl2, BSA (printed 500 mg/mL), 20 units/mL SUPERase IN; pH not stated; 500 nM RNA pool, 1 h, 4 C; TDP-43 5, 50, 500 nM; high values mean tight binding. To be noted: protein: recombinant; tags: SBP (GST cleaved off with PreScission; pGEX-GST-SBP). The method, boiled down: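 Binding (R) is the ratio of each oligo's mapped-read-normalized abundance in the bound fraction to its abundance in the input. To obtain it, SBP-tagged recombinant TDP-43 (5, 50 or 500 nM) on streptavidin beads was incubated with 500 nM of an in vitro-transcribed 260-nt 3′ UTR oligo pool for 1 h at 4 °C in 25 mM Tris-HCl, 150 mM KCl, 3 mM MgCl2, BSA and SUPERase IN. The RNA retained after washing was released with biotin, then reverse transcribed, amplified by PCR and sequenced.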
As for B1, the binding signal was 0.346 R (bound/input frequency ratio).
Regarding B2, the binding signal was 0.346 R (bound/input frequency ratio).
With B3 the figure was 0.929 R (bound/input frequency ratio).
Turning to B4, the binding signal is 0.432 R (bound/input frequency ratio).
With B5 the figure was 6.07 R (bound/input frequency ratio); with B6, 5.47 R (bound/input frequency ratio).
With B7 the figure was 6.93 R (bound/input frequency ratio).
With B8, the binding signal is 5.87 R (bound/input frequency ratio).
With B9 the figure was 5.37 R (bound/input frequency ratio).
With B10 the figure was 6.62 R (bound/input frequency ratio); with B11, 5.03 R (bound/input frequency ratio).
On to B12, for which the binding signal is 5.4 R (bound/input frequency ratio).
With B13 the figure was 8.61 R (bound/input frequency ratio).

The values are drawn from article PMC12864922, “TDP-43 directly inhibits mRNA accumulation in neurites through modulation of mRNA stability”.
